Experimental data: ChEMBL document CHEMBL3433997, “St. Jude Leishmania screening dataset” (2016)

How the values were obtained:
Assay type in all cases: functional
[1] = target: Solute carrier family 2, facilitated glucose transporter member 1 (Homo sapiens) (UniProt P11166); test: ST_JUDE_LEISH: Cytotoxicity at 2uM final concentration against transgenic Leishmania Mexicana promastigotes LmGLUT1 that are glucose transport deficient and complemented with the human glucose transporter GLUT1. Activity is measured by DNA content using SYBR green in vitro
[2] = target: Hexose transporter 1 (Plasmodium falciparum) (UniProt O97467); test: ST_JUDE_LEISH: Cytotoxicity at 2uM final concentration against transgenic Leishmania Mexicana promastigotes LmPfHT that are glucose transport deficient and complemented with the Plasmodium falciparum hexose transporter. Activity is measured by DNA content using SYBR green in vitro
[3] = target: Glucose transporter (Leishmania mexicana) (UniProt O61059); test: ST_JUDE_LEISH: Cytotoxicity at 2uM final concentration against transgenic Leishmania Mexicana promastigotes LmGT2 that are glucose transport deficient and complemented with the L. Mexicana glucose transporter 2. Activity is measured by DNA content using SYBR green in vitro

Sequence of Solute carrier family 2, facilitated glucose transporter member 1 (Homo sapiens) (P11166 whole entry): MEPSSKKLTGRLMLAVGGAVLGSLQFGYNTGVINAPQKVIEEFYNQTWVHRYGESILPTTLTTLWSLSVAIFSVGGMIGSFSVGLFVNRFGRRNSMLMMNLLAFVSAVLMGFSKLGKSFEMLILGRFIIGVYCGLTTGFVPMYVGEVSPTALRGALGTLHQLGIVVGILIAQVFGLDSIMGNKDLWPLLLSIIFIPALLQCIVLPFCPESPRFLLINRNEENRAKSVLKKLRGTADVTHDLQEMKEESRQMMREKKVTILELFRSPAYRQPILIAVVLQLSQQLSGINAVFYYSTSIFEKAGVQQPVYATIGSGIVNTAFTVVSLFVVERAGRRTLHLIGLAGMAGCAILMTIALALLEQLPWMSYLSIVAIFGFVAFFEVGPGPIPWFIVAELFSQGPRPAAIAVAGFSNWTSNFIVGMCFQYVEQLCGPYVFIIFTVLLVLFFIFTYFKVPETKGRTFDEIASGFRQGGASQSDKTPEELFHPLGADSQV

Row | SMILES | inhibition [1] [%] | inhibition [2] [%] | inhibition [3] [%]
1 | CCCNCc1ccc(-c2ccc(CN(CCOC)C(=O)CCC(=O)c3ccc(OC)c(F)c3)cc2)nc1 | 0.12 | 3.36 | 1.5
2 | c1csc(-c2nc(N3CCCCC3)ncc2-c2ccsc2)n1 | 4.57 | 4.73 | 2.33
3 | CC(Cc1ccc(CNC(=O)c2ccc(CC(C)NCCc3cccc(Cl)c3)cc2)cc1)NCCc1cccc(Cl)c1 (configuration not stated) | 1.09 | 8.32 | 2.1
4 | O=C(CN1CCN(C(=O)c2ccco2)CC1)Nc1ccc(Br)cc1Cl | -3.24 | -1.31 | -0.59
5 | c1ccc2c(c1)CN(Cc1cc3ccccc3[nH]1)CC1(CCN(Cc3c[nH]c4cnccc34)CC1)O2 | 1.1 | -0.02 | -0.44
6 | CCCN(c1ccc(O)c(CN2CCCCC2)c1)c1ccc([N+](=O)[O-])cn1 | 1.28 | 0.61 | 1.09
7 | Cc1cc(NC(=O)NCCN2CCC(NC(=O)c3ccc(Cl)cc3)CC2)c2ccccc2n1 | 1.7 | 1.76 | 2.94
8 | NS(=O)(=O)c1ccc(Nc2nccc(-c3c(-c4cccc(NC(=O)c5c(F)cccc5F)c4)nn4ccccc34)n2)cc1 | 11.8 | 14.8 | 8.76
9 | Clc1ccc2c(NCc3ccccc3)ccnc2c1 | 1.8 | 3 | -0.97
10 | Cn1cc(Br)c(-c2cccc(Nc3ccnc4cc(-c5nccs5)ccc34)c2)n1 | 3.67 | 2.34 | 4.06
11 | Cc1cccc2nc(-c3cccc(-c4ccc(NC(=O)Cc5ccccn5)cc4)c3)[nH]c12 | 4.3 | 2.5 | 2.64
12 | CN(C)CCNC(=O)c1ccc2c(c1)n(C1CCN(S(=O)(=O)c3ccc(-c4ccccc4)cc3)CC1)c(=O)n2CC1CCCCC1 | -1.79 | -0.94 | -1.74
13 | Cc1noc(-c2cccs2)c1C(=O)NC(C)c1cccc2ccccc12 (configuration not stated) | -0.34 | 0.45 | 0.18
14 | CCOc1ccc2c(=NN=Cc3cccc(Cl)c3)cc(C)[nH]c2c1 | 8.03 | 6.27 | 16
15 | O=C(Nc1cc(C(F)(F)F)ccc1-n1cncn1)C1(c2ccccc2)CC1 | -1.28 | -1.95 | 0.27
16 | CCCN(CCC)CCCN(CCCN(CCC)CCC)c1cc(C)nc(Nc2ccc(Cl)cc2)n1 | 3.33 | 1.71 | 2.52
17 | O=C1c2ccccc2C(=O)N1c1ccc(S(=O)(=O)N2CCOCC2)cc1 | 8.7 | 6.66 | 8.08
18 | Fc1cc(Cl)ccc1Nc1ccnc2cc(I)ccc12 | 2.92 | 5.41 | 3.25
19 | CC(C)CNCc1cccc(-c2cccc(CN(CCCN3CCN(C)CC3)C(=O)/C=C/c3ccccc3)c2)c1 | -1.06 | -1.23 | -4.91
20 | Cc1cccc(CNc2nc(C)cc(NCCC(=O)Nc3ccccc3)n2)c1 | 10.3 | 11.3 | 5.57
21 | CCn1cc(C=C2Oc3c(ccc(O)c3CN3CCCCC3)C2=O)c2cc(OC)ccc21 | 3.02 | 2.04 | -0.31
22 | Cc1ccc(Cn2ncc(N3CCC(N)CC3)c(Cl)c2=O)cc1NC(=O)Nc1ccc(-c2ccccc2)cc1 | 14.2 | 12.3 | 11.9
23 | c1ccc(CCNCc2ccc(-c3cccc(CNc4ccc5ncccc5c4)c3)cc2)cc1 | 14.6 | 11.7 | 11.3
24 | Clc1ccc(-c2ccc(C=NNc3nc(=Nc4ccccc4)[nH]c(=Nc4ccccc4)[nH]3)o2)cc1Cl | -3.26 | -1.12 | 7.88
25 | CCS[C@@H]1O[C@H](COC(=O)c2ccccc2)[C@H](OC(=O)c2ccccc2)[C@H](OC(=O)c2ccccc2)[C@H]1OC(=O)c1ccccc1 | 1.02 | 4.06 | 2.02

Row | SMILES | inhibition [1] [%] | inhibition [2] [%] | inhibition [3] [%]
26 | Nc1nccc2ccc(-c3ccc(OCc4ccccc4)cc3)cc12 | 0.87 | 2.36 | 1.39
27 | N/C(=N\c1cccc(Cc2ccccc2)n1)NCc1ccccc1 | 2.04 | -1.19 | 3.21
28 | Cc1cc(NC(=O)c2cccs2)ccc1OC1CCN(Cc2ccc(C#N)cc2)C1 (configuration not stated) | 2.86 | 4.23 | 3.26
29 | NS(=O)(=O)c1cccc(Nc2nccc(-c3c(-c4cccc(NC(=O)c5c(F)cccc5F)c4)nn4ccccc34)n2)c1 | 2.78 | 7.67 | 1.61
30 | COc1cccc(Nc2c(C(N)=O)cnc3ccc(-c4ccc([S+](C)[O-])cc4)cc23)c1 (configuration not stated) | 2.64 | 4.5 | 0.66
31 | CCOC(=O)c1cc(C(=O)NCCCCN2CCC(c3cn(C)c4ccccc34)CC2)ccc1-c1ccc(C(F)(F)F)cc1 | 2.37 | 2.2 | 1.11
32 | Cc1ccccc1-c1nc2c(CN3CCC(O)(c4ccccc4)CC3)c(O)ccc2[nH]1 | 11.5 | 8.82 | 8.8
33 | CC(C)c1ccc(NC(=O)c2ccc(C(=O)NC3CCN(CC4CCCCC4)CC3)cc2)cc1 | 0.94 | -0.49 | 0.52
34 | CCOc1ncccc1CN1CCC(N2CCc3cc(NC(=O)c4ccco4)ccc32)C1 (configuration not stated) | 0.43 | -0.71 | 1.65
35 | Fc1cccc(COc2ccc(Nc3ncnc4sc(C#Cc5ncc[nH]5)cc34)cc2Cl)c1 | 0.39 | -0.11 | -0.59
36 | COc1ccc2nccc(N3CCC(O)(CCNCc4ccc5c(n4)NC(=O)CS5)CC3)c2n1 | 7.13 | 8.14 | 7.92
37 | c1ccc(Oc2cccc(Nc3ccnc4ccccc34)c2)cc1 | 8.44 | 10.4 | 3.97
38 | CS(=O)(=O)Cc1ccc(Nc2nccc(NC3CCN(c4nccc(C(F)(F)F)n4)CC3)n2)cc1 | 2.96 | 1.41 | -2.6
39 | CC(C)COc1ccc(Cl)cc1Cc1ccc(-c2nc3ccc(F)c(F)c3[nH]2)o1 | 0.98 | -1.63 | 0.57
40 | CCOC(=O)c1c(CNc2ccncc2)n(C)c2cc(Br)c(OC(C)=O)cc12 | -0.11 | 2.99 | 1.88
41 | CCOC(=O)c1cccc(NC(=O)Nc2cc(C)nc3ccccc23)c1 | 9.1 | 6.21 | 5.11
42 | COc1ccc2nccc([C@@H](O)CN3CCC(NCC4COc5ccccc5O4)CC3)c2c1 (some centres not stated) | 7.53 | 8.69 | 1.37
43 | CC1CCCN1Cc1cccc(-c2ccc(C(=O)NCCOc3ccccc3)s2)c1 (configuration not stated) | 72 | 38.9 | 25.7
44 | CCC[C@@H]([C@@H](CC1CCCCC1)C(=O)N[C@H](C(=O)Nc1nccs1)C(C)(C)SC)N(O)C=O | 9.33 | 8.98 | 8.5
45 | COc1ccccc1C1CCN(C2CCC(NC(=O)/C=C/c3cccc(Cl)c3)CC2)CC1 (configuration not stated) | 3.59 | 0.95 | -0.85
46 | COc1ccc(Cl)cc1NC(=O)C(C)N1CCN(S(=O)(=O)c2ccccc2F)CC1 (configuration not stated) | 4.36 | 3.53 | 3.44
47 | CN(C)CCCNCc1ccc(-c2ccc(C(F)(F)F)cc2)cc1 | 5.63 | 4.5 | 4.81
48 | N=C(N)NN=CC(=O)Nc1cc([N+](=O)[O-])cc([N+](=O)[O-])c1 | 8.23 | 7.12 | 6.66
49 | CC(NC(=O)c1ccc(O)c(-c2ccc(Cl)c(Cl)c2)c1)C(=O)NCCN1CCCC1 (configuration not stated) | 7.43 | 6.16 | 4.25
